PMK inhibit: inhibitors of Streptococcus pneumoniae phosphomevalonate kinase; purified PMK, PK/LDH-coupled NADH absorbance 340 nm; inhibition, % at 10 µM; actives 0.49% (n = 65,000); AID 539;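 active = top-ranked compounds by inhibition in the single 10 µM screen, taking a fixed number of the strongest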;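 note: 0% = full reaction with DMSO carrier and 100% = background rate without enzyme reaction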
DPM-DC inhibit: inhibitors of Streptococcus pneumoniae diphosphomevalonate decarboxylase; purified DPM-DC, PK/LDH coupled NADH fluorescence; actives 0.49% (n = 65,000); AID 556; calls only at 10 µM;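 active = the 320 compounds with the highest percent inhibition in the single-dose primary screen, excluding strongly autofluorescent ones, cut at about 32% in these data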;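 note: kinetic rate of NADH fluorescence loss reporting ADP formed by the decarboxylase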
Abs 340nm: absorbance at 340 nm | fold change at 10 µM | 65,000 tested, under 10 active | compound absorbance at 340 nm, fold over control;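 active = at 10 µM dose, initial 340 nm absorbance at least 2 fold that of control wells; inactive = change under 2 fold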;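 note: initial absorbance extrapolated from kinetic A340 decline of NADH oxidation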
NADH enzymes: inhibition of NAD/NADH coupling enzymes, library profiling | coupled PK/LDH NADH assays, four targets | IC50, µM (top dose mostly 10 µM), without a hit: at the top dose inhibition | actives 0.02% (n = 65,000) | AID 774;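 active = single-dose screening hits from any of four coupled enzyme assays that gave an IC50 when retested across doses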;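 note: the DPM-DC format reads NADH fluorescence rather than 340 nm absorbance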
Autofluor 339: intrinsic fluorescence of library compounds, ex339/em460 – biochemical, MLSMR library, data from DPM-DC assay, artefact control, profiling panel; compound autofluorescence, ex339/em460 nm, NADH buffer; stronger effect = higher value; 1 = no-compound wells, NADH background; fluorescence fold increase at 10 µM; actives 5.5% (n = 65,000);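 active = at 10 µM, mean starting fluorescence two-fold or more over control wells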;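 note: signal is the first read of a kinetic run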
Spn MK inh: inhibitors of Streptococcus pneumoniae mevalonate kinase. inhibition, % at 10 µM. purified MK, PK/LDH-coupled NADH absorbance 340 nm. AID 555. actives 0.48% (n = 65,000);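 active = ranked among the strongest by inhibition in the single 10 µM screen, a fixed top-ranked set picked for dose follow-up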
* marks the source's active call; other numbers are inactive results; i = inactive; / = not tested or not shown; + = active, no number. A selection: hits, their analogues and other compounds. The true share with any hit is near 6.3%.

SMILES	PMK inhibit	DPM-DC inhibit	Abs 340nm	NADH enzymes	Autofluor 339	Spn MK inh
COCCn1nnnc1C(C(C)C)N(Cc1cccnc1)Cc1cc2cc(OC)ccc2[nH]c1=O (stereo not given)	14	i	1.1	18%	2.4*	11
CCOC(=O)Cc1csc(NC(=O)CCN2C(=O)c3ccccc3C2=O)n1	4	i	1.1	1%	1.1	0
Cc1ccc(OCC(=O)N2CCC(N3CCCCCC3)CC2)cc1	0	i	1	15%	1.1	41*
COc1ccc(OC)c(C(=O)CSc2nnc(-c3ccc(OC)c(OC)c3)o2)c1	0	i	1	5%	2*	6
Nc1cc(N)cc(-c2nc3ccccc3[nH]2)c1	10	+	1	17%	2.2*	7
COc1cccc(CN2CCN(c3cccc(C(F)(F)F)c3)CC2)c1OC	0	i	1	1%	1.1	4
COc1cccc(C(=O)Nc2ccc(NC(=O)C(C)C)nc2)c1	2	+	1	16%	1.2	11
CC(C)Oc1ccc(-c2nn(-c3ccccc3)cc2/C=c2\sc3ncnn3c2=O)cc1	8	/	1	3%	3*	7
Cn1nc(CC(=O)NCCN2C(=O)CSC2=O)c2ccccc2c1=O	10	i	1	7%	1.3	7
Cc1cc(N2CCCCC2)n2ncc(-c3ccccc3)c2n1	12	i	1	7%	2.5*	10
COC(=O)c1cc(Br)c(=O)n(CCC2=CCCCC2)c1	14	i	1	2%	1.1	6
CCOC(=O)CSC1=Nc2ccccc2C2=NC(CC(=O)NCc3ccc4c(c3)OCO4)C(=O)N12 (stereo not given)	17	i	1	9%	1.3	9
O=S(=O)(NC1CCCC1)c1cccc(S(=O)(=O)N2CCC(n3nnc4ccccc43)CC2)c1	6	i	1	2%	1.1	0
COc1ccc(-c2ccc(-c3noc(-c4ccccc4OC)n3)c(OC)n2)cc1	4	/	1.1	1%	3*	7
FC(F)(F)c1ccc(N2CCOCC2)c(Nc2nc3ccccc3n3cnnc23)c1	2	i	1	2%	2.5*	4
O=c1c(-c2ccccc2)c(O)c2cccc3c2n1CCC3	66*	+	1.1	62%	1.4	43*
N#Cc1nc(-c2ccccc2F)oc1NCc1cccc2c1OCO2	0	i	1	1%	1.7	4
CN1CCN(S(=O)(=O)c2cccc(S(=O)(=O)c3ccc(Cl)c(Cl)c3)c2)CC1	25*	i	1.1	13%	1.1	13
Clc1ccc(Cc2nn3c(Cn4nnc5ccccc54)nnc3s2)cc1	0	i	1	2%	1	4
O=c1oc(-c2ccccc2)nc2c1cnn2-c1ccccc1	0	i	1.1	5%	1.1	6
CCCn1c(NC(=O)c2cccc(S(=O)(=O)N3CCCC3)c2)nc2ccccc21	17	i	1.1	9%	1.3	0
COC(=O)C1=C(C)N(C)C(C)=C(C(=O)OC)C1c1ccc(C(=O)OC)cc1	0	i	1.1	4%	1.1	11
CCOc1ccccc1N(C(=O)c1snc(C(N)=O)c1N)C(C(=O)NCCC(C)C)c1ccco1 (stereo not given)	11	i	1.1	8%	1.8	14
Cc1ccc(OCCN2CCCCCC2)c(C)c1	10	i	1	5%	1.1	6
CCN=C1Cn2c(nc3scc(-c4ccccc4)c3c2=O)CN1CC	4	i	1	4%	2.4*	0
SMILES	PMK inhibit	DPM-DC inhibit	Abs 340nm	NADH enzymes	Autofluor 339	Spn MK inh
Nc1ccc2oc(-c3cccc(Br)c3)nc2c1	1	/	1.1	5%	2*	9
CCS(=O)(=O)N1CCC(NC(=O)C2CCCCC2)CC1	5	i	1	2%	1.1	1
Cc1nn(-c2ccccc2)c2sc(C(=O)OCC(=O)N3CCCCC3)cc12	10	/	1	8%	4*	5
COC(=O)c1cc(OC)c(OC)c(OC)c1N	4	i	1.1	7%	2.3*	11
C=CCn1c(SC/C=C/c2ccccc2)nnc1-c1sc(N)nc1C	3	i	1	1%	1.1	1
COC(=O)c1ccc(C(=O)OC)c(NC(=O)c2ocnc2C)c1	13	i	1	11%	1.6	8
CCOC(=O)C1=C(C)NC2=C(C(=O)CCC2)C1c1ccsc1 (stereo not given)	3	i	1.1	10%	2.5*	7
O=C(COc1ccccc1)Nc1nnc(-c2ccccc2)o1	3	i	1	6%	1.1	9
Cc1nc2cc(C(=O)O)ccc2s1	14	i	0.99	6%	1.1	4
COc1ccc2nc(NC(=O)c3ccc4ncsc4c3)sc2c1	0	/	1.1	1%	2.2*	2
Cc1cc(-c2ccco2)c(C#N)c2nc3ccccc3n12	0	/	1.3	5%	2.2*	9
O=C(Cn1ncc2c1-c1ccccc1OC2)N1CCN(Cc2ccc3c(c2)OCO3)CC1	14	i	1.1	8%	1.1	8
COc1ccc(OC)c(S(=O)(=O)N2CCC(C(=O)NCC3CCCO3)CC2)c1 (stereo not given)	5	i	0.98	2%	1	3
O=C(Nc1ccc2oc(-c3ccccc3Cl)nc2c1)c1ncn[nH]1	0	/	1.1	6%	2.1*	12
CCOC(=O)c1cc2c(=O)n3cccc(C)c3nc2n(Cc2ccco2)c1=NC(=O)c1cccnc1	11	i	0.99	8%	2.2*	4
CSc1nc(C2CC2)cc(-c2cccs2)c1C#N	1	i	1	3%	1.2	7
COC(=O)COc1ccc2c(=O)c(Oc3ccccc3)c(C)oc2c1	0	i	1	4%	1.1	11
Cc1ccccc1OCCCN1CCCC1	0	i	1.1	14%	1.1	43*
Cn1nnc2c(NCc3ccco3)nccc21	0	/	1	1%	2.1*	1
c1cc(-c2nc3cc(Oc4ccc5oc(-c6ccncc6)nc5c4)ccc3o2)ccn1	4	i	1	4%	2.6*	7
CC(C)(C)C(=O)Cn1c(=O)n(CC2CCCO2)c(=O)c2ccccc21 (stereo not given)	16	i	0.99	7%	1	3
CCOC(=O)c1ccc(N2CC(O)=C(c3nc4ccccc4c(=O)[nH]3)C2=N)cc1	1	/	1.1	3%	2.4*	4
c1ccc(C2Nc3ccccc3-c3nc4ccccc4n32)nc1 (stereo not given)	1	/	1.1	5%	2.3*	9
CCOC(=O)C(CC)Sc1nc2c(cnn2-c2ccccc2)c(=O)[nH]1 (stereo not given)	6	i	1	7%	1.2	13
C=C(C)Cn1c(Sc2nc3ccccc3[nH]2)nc2c1c(=O)[nH]c(=O)n2C	12	i	1	6%	1.1	5
Cc1nn2cc(-c3ccc(N)cc3)nc2s1	17	i	1	6%	1	1

Bioassay records: PubChem, SRMLSC
